Results published in PubChem BioAssay AID1345085 (National Center for Advancing Translational Sciences (NCATS), 2018).
Records with an inconclusive call do not appear. Calls of active or inactive are those of the source. Calls come from the whole dose curve; as a rule, active = well fitted cell-killing curve with a large enough effect; inconclusive = small, poorly fitted or top-dose-only effect, or effect the other way; inactive = no such curve, though single readings can be large or run the other way. *1 amine or outer side, *2 acyl side, *3 side chain or, on linkers, in order; H or OH if unused. Where a SMILES comes first, the peptide text is derived from it. Bridges are numbered along the chain shown (N, C = ends). Roman numbers before positions name the chains, in order. [ ]: non-standard residue; d: D form. Actinocin(9to1) = Cc1c2oc3c(C)ccc(C(=O)[*:1])c3nc-2c(C(=O)[*:2])c(N)c1=O; NMeV = CN[C@H](C(=O)O)C(C)C; Sar = CNCC(=O)O

These molecules were tested on JEG-3 (assay: Confirmatory qHTS for gynecologic anti-cancer compounds from libraries of approved drugs and bioactive compounds). Conditions: gynecologic cancer cell panel viability, ATPlite luminescence, 48 h; series mostly up to 57.6 µM.
In short: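 1,000 cells/well; 16 h pre-incubation 37 C, 5% CO2; pin-transferred cpd in DMSO, 11 conc (1:3), 57.5 uM–0.977 nM; 48 h; ATPlite, 15 min RT; luminescence → IC50.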
% is set by controls: 0 for no effect and ±100 for the full control effect; potency is the fitted concentration of half-maximal effect.
Note: nearly all actives have a fitted effect of over 55% in size.

| SMILES | Potency | activity change, negative = viability loss |
| --- | --- | --- |
| OC[C@H]1O[C@@H](n2cnc3c(=S)nc[nH]c32)[C@H](O)[C@@H]1O | 4.85 µM (active) |  |
| Fc1cc(-c2cccc3ncc(-c4cnn(C5CCNCC5)c4)nc23)cc(F)c1CN1CCOCC1 | 30.6 µM (active) |  |
| Cc1c(NC(=O)OCC2COCCN2)cn2ncnc(Nc3ccc4c(cnn4Cc4cccc(F)c4)c3)c12 (centres undefined) | 30.6 µM (active) |  |
| Cc1ccc(C(=O)N(CCCN)C(c2oc3cc(Cl)ccc3c(=O)c2Cc2ccccc2)C(C)C)cc1 (centres undefined) | 0.109 µM (active) |  |
| Nc1ccccc1NC(=O)c1ccc(CNc2nccc(-c3cccnc3)n2)cc1 | 2.17 µM (active) |  |
| CCN1C[C@H](C)n2c(c(O)c3c(=O)n(Cc4ccc(F)c(Cl)c4)nc(C(=O)NC)c32)C1=O | inactive |  |
| Nc1nc(=S)c2[nH]cnc2[nH]1 | 4.32 µM (active) |  |
| COc1cccc2cc(-c3nc(C4CCC(C(=O)O)CC4)n4ncnc(N)c34)[nH]c12 (centres undefined) | inactive |  |
| Cc1nc(N)sc1-c1ccnc(Nc2ccc(N3CCOCC3)cc2)n1 | 13.7 µM (active) |  |
| O=c1c2ccccc2nc2n1CCc1c-2[nH]c2ccccc12 | inactive |  |
| CC[C@@]1(O)C(=O)OCc2c1cc1n(c2=O)Cc2cc3c(CN(C)C)c(O)ccc3nc2-1 | 1.09 µM (active) |  |
| O=C1c2c(O)ccc(O)c2C(=O)c2c(NCCNCCO)ccc(NCCNCCO)c21 | 2.43 µM (active) |  |
| Cc1c2oc3c(C)ccc(C(=O)N[C@@H]4C(=O)N[C@H](C(C)C)C(=O)N5CCC[C@H]5C(=O)N(C)CC(=O)N(C)[C@@H](C(C)C)C(=O)O[C@@H]4C)c3nc-2c(C(=O)N[C@@H]2C(=O)N[C@H](C(C)C)C(=O)N3CCC[C@H]3C(=O)N(C)CC(=O)N(C)[C@@H](C(C)C)C(=O)O[C@@H]2C)c(N)c1=O (I: T[dV]P[Sar][NMeV] / II: T[dV]P[Sar][NMeV]; ester I:1-I:C, II:1-II:C; linker I:N-II:N via Actinocin(9to1)) | 1.09 µM (active) |  |
| CC(Oc1ccc2[nH]nc(/C=C/c3cnn(CCO)c3)c2c1)c1c(Cl)cncc1Cl (centres undefined) | 6.85 µM (active) |  |
| COc1cc2c(Oc3ccc(-c4cnc(Nc5ccc(F)cc5)n(C)c4=O)cc3F)ccnc2cc1OCCCN1CCOCC1 | inactive |  |
| NC(=O)c1cccc2cn(-c3ccc([C@@H]4CCCNC4)cc3)nc12 | inactive |  |
| NC(=O)Nc1cc(-c2cccc(F)c2)sc1C(=O)NC1CCCNC1 (centres undefined) | 1.22 µM (active) |  |
| Cc1csc(NC(=O)c2sc3nc4c(c(C(F)(F)F)c3c2N)CCC4)n1 | 13.7 µM (active) |  |
| Cc1cnc(CNC(=O)c2c(=O)c3ccc(N4CCCN(C)CC4)nc3n3c2sc2ccccc23)cn1 |  | -17.5% [at 10.6 µM] (inactive) |
